This excerpt belongs to a sample that is enriched for hits.
Pf apPOL block: Pf-apPOL DNA polymerase inhibition. hit rate 0.25% among 210,000. inhibition, % at 10 µM. Recombinant Pf-apPOL, molecular beacon fluorescence, 1.5 h
mHTT-CaM PPI inh: disrupts binding of mutant huntingtin to calmodulin; AlphaScreen His-mHTT/GST-CaM binding, luminescence; inhibition, % at 15 µM; hit rate 3.6% among 190,000;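 note: 0% = both proteins with DMSO and 100% = one protein alone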
* marks the source's active call; other numbers are inactive results; . = no result shown; ! = repeats disagree. Cut-off read from the data, not from the text of the source: active = inhibition above about 50%; inactive = the rest.

SMILES | Pf apPOL block | mHTT-CaM PPI inh
O=C(Cc1nc(-c2ccccn2)n[nH]1)Nc1ccc(Cl)cc1 | -10 | 68*
O=C1CSC(c2ccccc2)N1c1ccc(N2C(=O)CSC2c2ccccc2)cc1 (stereo unspecified) | -5 | 4
COc1cc(/C=C2\C(=O)ON=C2C)cc(Br)c1OC | 4 | 24
Cn1c(N2CCC(C(=O)NCc3cccs3)CC2)cc(=O)n(C)c1=O | -2 | 40
C=CC[n+]1ccc(/C=C/c2ccccc2O)c2ccccc21 | -4 | 69*
CN1C2OC3OC4C(OC3OC2N(C)S1(=O)=O)N(C)S(=O)(=O)N4C (stereo unspecified) | -2 | 0
COc1ccc(C(=O)Nc2ccccc2C(N)=O)cc1 | -2 | 6
O=C(CN1N=C(c2ccc(Cl)cc2)CCC1=O)NCc1ccc(F)cc1Cl | -13 | -11
COc1ccc(NC(=O)C2CCN(c3cc(=O)n(C)c(=O)n3C)CC2)c(OC)c1 | 5 | 44
Cc1cc(C)c(S(=O)(=O)NCC2CCC(C(=O)NCc3cccnc3)CC2)c(C)c1 (stereo unspecified) | -6 | 17
Cc1nnc(Sc2cc(C(=O)NCCCN3CC(C)CC(C)C3)c3ccccc3n2)s1 (stereo unspecified) | -18 | -4
Cc1cc(S(=O)(=O)N2CCCC2c2nc(-c3ccc(Cl)cc3)no2)ccc1F (stereo unspecified) | 2 | -13
COc1cc(OC)cc(C(=O)Nc2ccc3oc(-c4ccc(C(C)(C)C)cc4)cc(=O)c3c2)c1 | -2 | -5
Cc1c(Cl)c(C)c(C=O)c(O)c1Br | -3 | 79*
CCN1c2ccc(F)cc2C(=O)NC12CCN(C(=O)Cc1ccc(OC)cc1)CC2 | -6 | -1
CCCN=c1ssc(=O)n1CCC | -7 | .
O=C(/C=C/c1ccccn1)c1ccc(NC(=O)c2cccs2)cc1 | 4 | 18
O=C(Cc1ccc(F)cc1)Nc1nc(-c2ccccn2)cs1 | -8 | 85*
CC(=O)N(c1ccc(C)cc1)C1(C(=O)NC2CCCCC2)CCCCC1 | -2 | 9
O=C1c2ccccc2-c2cc(Cl)nc3ccc(Cl)c1c23 | -2 | 5
COc1ccc(Cl)cc1NC(=O)c1c(NCc2cccnc2)sc2c1CCC2 | -16 | 93*
CNC(=O)C1CN(C(=O)c2ccc3ccccc3n2)CC12CCCC2 (stereo unspecified) | 1 | 0
Cc1ccnc(NC(=O)Nc2ccc(F)cc2)c1 | -8 | -1
COC(CNC(=O)c1ccc(N2CCc3ccccc32)c([N+](=O)[O-])c1)OC | -4 | 58*
Cc1nc(C)c(-c2cc(C(=O)N3CCSCC3)n[nH]2)s1 | -2 | -12
SMILES | Pf apPOL block | mHTT-CaM PPI inh
N#CC1=C(NC(=O)Cc2ccccc2)c2ccccc2CC12CCCCC2 | -2 | -9
Cc1cccc(-n2nc3c(c2NC(=O)Cc2ccccc2)CS(=O)(=O)C3)c1C | -4 | -1
COc1cccc(CNC(=O)c2c[nH]n3c(=O)c(Cc4ccccc4F)c(C)nc23)c1 | -15 | 72*
Nc1c(C(=O)c2ccc(Br)s2)oc2ccc(Br)cc12 | . | -4
CCOc1ccc(S(=O)(=O)N2CC3CC(NC(=O)c4ccccc4)C2C3)cc1 (stereo unspecified) | -20 | 0
Cc1cccc(C2=NC3(CCN(CC(=O)Nc4ccccc4Cl)CC3)NC2=O)c1 | 2 | 29
O=C(C1CCCC1)N1CCCC1c1nc(-c2ccc(F)cc2F)no1 (stereo unspecified) | -1 | -6
COc1cc(/C=C2\C(=O)ON=C2C)ccc1OCc1cccc(F)c1 | 8 | 100*
CN(C)c1nc(Oc2ccc(OCC(N)=O)nn2)nc(N(C)C)n1 | 1 | -3
COc1cc(C(CC(=O)N2CCN(c3ccccc3)CC2)c2c(OC)cc(OC)c3ccc(=O)oc23)cc(OC)c1OC (stereo unspecified) | -3 | 71*
C=CCN(CC=C)C(=O)c1sc2cc(C)ccc2c1Cl | 2 | -66
CCCN(C)C(=O)Cc1csc2nc(C)cc(=O)n12 | -5 | 0
COc1ccccc1CNc1ccc2c(c1)CCC2 | 5 | 79*
Cc1ccc(-c2c([C@H]3[C@@H]4C=CCC[C@@]4(C)C(=O)N3Cc3ccccc3)ccc3ccccc23)cc1 | 0 | 34
CC(C)OCCCNC(=O)C1CCCN(c2cnn(Cc3ccccc3)c(=O)c2)C1 (stereo unspecified) | -2 | 3
Cc1cc(C)c2[nH]c3c(c2c1)CC(NC(=O)C1CCCO1)CC3 (stereo unspecified) | -3 | 54*
Cc1ccc2nc(NC(=O)CN3C(=O)c4ccccc4C3=O)sc2c1 | 1 | 4
CC(=O)Nc1ccc(OCC(=O)Nc2cc(Cl)cc(Cl)c2)cc1 | 1 | -1
FC(F)C(F)(F)Oc1ccc(CSc2nc3cc(Cl)cc(Cl)c3o2)cc1 | . | -23
COc1ccc(/C=C/C(=O)NCCc2nc3ccccc3[nH]2)cc1Br | 8 | 24
Nc1ccc2[nH]c3c(c2c1)CCCC3 | . | 68*
Cn1ccc(-c2ccnc(NN)n2)n1 | . | 99*
Cc1ccnc(Nc2nc(CC(=O)NCc3ccco3)cs2)c1 | 16 | 68*
Cc1ccc2nc(-c3cc(N=Cc4cccc([N+](=O)[O-])c4)ccc3O)[nH]c2c1 | 4 | 55*
Cc1ccc(C2=N/C(=C\C(Br)=C\c3ccccc3)C(=O)O2)cc1[N+](=O)[O-] | 2 | 57*
SMILES | Pf apPOL block | mHTT-CaM PPI inh
Cc1ccc(C2CC(c3ccc(C)cc3C)=NN2C(=O)CN2CCOCC2)cc1 (stereo unspecified) | -6 | 76*
CCOC(=O)N1CCc2nn(CC(=O)Nc3ccccc3C)c(=O)cc2C1 | -3 | 28
CC1CN=C2C(N3CCN(C(=O)CCc4ccccc4)CC3)=NC=CN21 (stereo unspecified) | -9 | 12
O=C(NCCn1cnc(-c2ccccc2)cc1=O)c1ccc(Cn2ccnc2)cc1 | -17 | -4
COc1cc(C(CC(=O)N2CCOCC2)c2c(OC)cc(OC)c3c(-c4ccccc4)cc(=O)oc23)cc(OC)c1OC (stereo unspecified) | -6 | 47
COc1ccc(NC(=O)c2sc3nc4c(c(-c5ccc(C)o5)c3c2N)CCCC4)cc1 | -3 | 69*
COc1ccc(Cc2[nH]n3c(=O)cc(-c4ccc([N+](=O)[O-])cc4)nc3c2-c2ccccc2)cc1 | 6 | 71*
COc1ccc(CCC(=O)NCCC2CCN(C(=O)Nc3ccccc3)CC2)cc1 | -4 | 7
NNc1ccc2c(Cl)cc(Cl)c(O)c2n1 | -5 | 100*
COc1cccc(CNCc2ccccc2[N+](=O)[O-])c1OC | -3 | 5
O=C(c1ccco1)N1CCCCC1CCN1CCCC1 (stereo unspecified) | -8 | -7
Cc1cc(C)c2c(c1)[nH]c1nnc(SCC(=O)Nc3ccc(Cl)cc3)nc12 | -3 | 21
CC(O)(CNC(=O)C1CC=CCC1)C1CC1 (stereo unspecified) | 1 | -3
C=CCOc1ccc2c(C)c(CCCC)c(=O)oc2c1 | -1 | -72
O=C(CN(c1cccc(C(F)(F)F)c1)S(=O)(=O)c1ccccc1)Nc1cccc(Cl)c1 | 22 | 86*
COCCCNC(=O)C1CCN(C(=O)c2cccnc2-c2ccccc2C)CC1 | -6 | -6
CCCN1CCN(c2ncc3c(n2)CCN(Cc2cccc(Br)c2)C3)CC1 | -6 | 45
Cc1scc2nc(C(=O)NCc3cccc(F)c3)nc(N3CCCC3)c12 | -9 | 65*
Cc1ccc(-c2ccc(CN3C(C)C(=O)N(Cc4cn(Cc5ccco5)nn4)CCS3(=O)=O)cc2)cc1 (stereo unspecified) | -7 | 19
CCN1CCN(C/C=C/c2ccccc2)CC1 | -2 | -6
O=C(CN1C(=O)C(c2ccccc2)=NC12CCCCCC2)Nc1cccc(F)c1 | -9 | 52*
